NTR1 ag – NTR1 (human) agonism; P30989; actives 0.17% (n = 330,000); activation, % at 20 µM; NTR1-U2OS beta-arrestin-GFP spot imaging, agonist mode;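 active means activation at or above 40% of the spot to cytoplasm intensity ratio, with at least 20 cells analyzed; inconclusive means wells under 20 cells, flagged as cytotoxic or low count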;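 further: 0% = DMSO without peptide and 100% = 100 nM NTR1 peptide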
Exocytosis inh – blocks lytic granule exocytosis. TALL-104 LAMP-1 surface exposure, flow cytometry; cells stimulated with thapsigargin and PMA. actives 0.66% (n = 360,000). inhibition, % at 10 µM. AID 651702;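 active means inhibition above about 55%, limit read from the data; inconclusive means no clear call, values can overlap the other calls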
HTR2A ag – activates the mouse 5-HT2A serotonin receptor; activation, % at 7.6 µM; actives 0.66% (n = 360,000); CHO-K1 mHTR2A beta-arrestin complementation, luminescence; percent of 30 µM serotonin response;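 active means activation above a run cutoff, the mean activation of all tested compounds plus 3 SD, cut at about 14% in these data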;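 further: 0% = plate median of compound wells and 100% = 30 µM serotonin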
Beta2AR agonist – human beta-2 adrenergic receptor agonism by FAP; P07550; Am2.2-beta2AR cells, FAP receptor internalization, flow cytometry; response, % (concentration not given with the values); actives 0.43% (n = 340,000);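 active means response above a set limit, near 3 SD of response in nonfluorescent compounds, cut at about 42% in these data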
ABHD5-PLIN5 inh – ABHD5-PLIN5 protein interaction inhibition; Split G. princeps luciferase complementation, luminescence, 4 h; AID 602281; Q00G26+Q8WTS1; inhibition, % at 4 µM; actives 0.78% (n = 360,000);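 active means inhibition above the mean inhibition across every tested compound plus 3 SD, cut at about 22% in these data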;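 further: 0% = DMSO only wells and the 100% control is not disclosed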
ABHD5-PLIN5 conf – ABHD5-PLIN5 interaction inhibition, confirmed | shares compounds with ABHD5-PLIN5 inh | biochemical ABHD5-PLIN5 interaction, luminescence | inhibition, % at 4 µM | actives 67% (n = 2,200) | AID 651612; in the data active means inhibition above about 23%;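 further: 0% = DMSO vehicle wells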
HNF4 split-luc – active in HNF4 split-luciferase counter-screen for ABHD5-PLIN5 inhibitors. shares compounds with ABHD5-PLIN5 inh. HNF4 dimerization, luminescence, biochemical. inhibition, % at 4 µM. actives 77% (n = 2,200);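 active means mean inhibition across replicate wells exceeding the computed hit threshold, cut at about 13% in these data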;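 further: light from luciferase halves that rejoin when HNF4 fusion proteins dimerize; 0% = DMSO only wells and the 100% control is not given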
Target sequence (P41235 whole entry, looked up, the tested form may be a part): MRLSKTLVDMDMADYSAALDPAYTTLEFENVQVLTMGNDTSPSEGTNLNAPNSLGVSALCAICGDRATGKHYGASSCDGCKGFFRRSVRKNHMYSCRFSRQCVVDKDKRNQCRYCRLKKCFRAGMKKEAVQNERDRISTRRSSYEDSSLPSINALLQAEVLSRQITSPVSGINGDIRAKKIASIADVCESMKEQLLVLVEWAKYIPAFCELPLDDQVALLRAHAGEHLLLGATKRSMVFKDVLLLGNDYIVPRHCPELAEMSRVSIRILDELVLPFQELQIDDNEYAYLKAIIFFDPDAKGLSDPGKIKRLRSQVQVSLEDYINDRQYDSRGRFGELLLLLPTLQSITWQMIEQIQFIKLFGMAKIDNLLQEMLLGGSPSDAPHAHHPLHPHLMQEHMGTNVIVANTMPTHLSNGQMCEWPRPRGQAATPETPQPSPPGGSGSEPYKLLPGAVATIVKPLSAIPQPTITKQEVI
Numbers without * were called inactive; ? = inconclusive; / = not tested or not shown. A selection: hits, their analogues and other compounds. The true share with any hit is near 2.3%.

SMILES | NTR1 ag | Exocytosis inh | HTR2A ag | Beta2AR agonist | ABHD5-PLIN5 inh | ABHD5-PLIN5 conf | HNF4 split-luc
O=C(/C=C/c1ccccc1)c1c[nH]c2ccccc12 | 2 | -2 | -7 | 4 | 1 | / | /
CCOc1ccc(NC(=O)N2CCN(S(C)(=O)=O)CC2)cc1 | 0 | 0 | 4 | 9 | 5 | / | /
CC(c1nc2ccccc2c(=O)[nH]1)N1CCN(S(=O)(=O)c2ccc(F)c(Cl)c2)CC1 (stereo not drawn) | / | -11 | 0 | / | -4 | / | /
CC1=C(C)CS(=O)N(c2ccc(S(N)(=O)=O)cc2)C1 (stereo not drawn) | 16 | 15 | 5 | 7 | 34* | 66* | 89*
CN1CCN(CCCNC(=O)c2ccc(/C=C3\Oc4ccccc4N(Cc4ccccc4F)C3=O)cc2)CC1 | 16 | 26 | -2 | 12 | 9 | / | /
O=C(C=Cc1ccccc1O)c1ccccc1O | / | 6 | -1 | 28 | 73* | 98* | 90*
CC(NC(=O)/C(C#N)=C/c1ccc(C(=O)O)cc1)c1ccccc1 (stereo not drawn) | 1 | -2 | 1 | -1 | 24* | 47* | 30*
Cc1cc(C)cc(NC(=O)c2cccc3c2C(=O)N(C2CCCCC2)C3)c1 | 7 | 1 | 6 | 10 | -10 | / | /
CCOc1cc(/C=C2\C(=O)N(Cc3ccco3)C(C)=C2C(=O)OC)ccc1O | 2 | 6 | 2 | 24 | 52* | 37* | 63*
O=C(/C=C/c1ccccc1Cl)c1cccnc1 | 20 | 2 | -3 | 3 | 71* | 100* | 102*
CC(N)=Nc1ccc([N+](=O)[O-])cc1 | -1 | 1 | -1 | -8 | -3 | / | /
COc1cccc(/C=C/C(=O)c2cccc([N+](=O)[O-])c2)c1 | 18 | 0 | 0 | 94* | 64* | 97* | 97*
CCN(CC)Cc1c(O)ccc2c1O/C(=C\C=C\c1ccccc1)C2=O | 6 | 0 | -6 | 28 | 42* | 20 | 20*
C#CCOCCOCCOCCNc1nc(N2CCN(C(=O)CCCCCCCCCCNC(=O)[C@H](CCCCN)n3cc(CCCC(=O)O)nn3)CC2)nc(N2CCN(C(=O)CCCCCCCCCCNC(=O)[C@@H]([C@H](C)O)n3cc(C)nn3)CC2)n1 | -7 | 12 | 1 | 4 | 37* | 8 | 2
CCOc1ccccc1C(=O)NC(C(=O)Nc1cccc(S(N)(=O)=O)c1)C(C)C (stereo not drawn) | 0 | 0 | -4 | -6 | -1 | / | /
CCc1ccc(OCC(=O)O/N=C(\N)c2ccncc2)c(Br)c1 | 0 | 16 | -5 | -7 | -4 | / | /
COc1cc(NC(=O)C2CC(=O)N(CCc3ccc(F)cc3)C2)cc(OC)c1OC (stereo not drawn) | 2 | 0 | -2 | 3 | 3 | / | /
C=C1C(=O)[C@@]23[C@H](O)C[C@@H]4C(C)(C)CC[C@H](O)[C@@]4(C)[C@@H]2CC[C@@H]1[C@H]3O | 5 | 0 | -6 | 46* | 53* | 85* | 78*
Cc1cc(Br)cn2c(Cc3ccccc3)c(-c3ccc(Cl)cc3)nc12 | / | 8 | -2 | / | -1 | / | /
Fc1ccc(-[n+]2nc(Nc3ccccc3)sc2-c2c3ccccc3cc3ccccc23)cc1 | 20 | -1 | -14 | 32 | 25* | 4 | 6
CC1CC(C)CN(C(=O)Cn2nnc(-c3ccccc3)n2)C1 (stereo not drawn) | -1 | -1 | -11 | -7 | 4 | / | /
CSc1ccc(CN(C)C(=O)c2cc(=O)[nH]c3ccccc23)cc1 | 1 | 0 | -3 | -8 | -3 | / | /
CC(=O)Nc1ccc(C(=O)/C=C/c2ccco2)cc1 | 0 | 5 | 6 | 3 | 29* | 52* | 57*
COc1ccc(C(CCN2CCOCC2)c2c(OC)cc(OC)c3c(-c4ccccc4)cc(=O)oc23)cc1 (stereo not drawn) | 3 | 54 | -6 | 8 | 25* | 11 | 8
O=C(O)c1cccc(Nc2ccc([N+](=O)[O-])c3nonc23)c1 | -1 | -8 | -9 | -5 | 16 | / | /
SMILES | NTR1 ag | Exocytosis inh | HTR2A ag | Beta2AR agonist | ABHD5-PLIN5 inh | ABHD5-PLIN5 conf | HNF4 split-luc
Cc1oc(-c2ccc(Cl)cc2)cc1-c1nn2c(-c3ccoc3C)nnc2s1 | 5 | -1 | 2 | 11 | 24* | 13 | 17*
CC(=O)Nc1ccc(NC(=O)c2nc(S(=O)(=O)Cc3ccccc3)ncc2Cl)cc1 | 0 | ? | -4 | 14 | 58* | 81* | 94*
O=C(Oc1ccccc1/C=C\C(=O)c1cc2ccccc2o1)c1ccccc1 | 38 | 61* | -3 | -7 | 30* | 99* | 101*
Cc1ccc(/C=N/N2CCN(c3ccncc3S(=O)(=O)N3CCCCC3)CC2)cc1 | 1 | 0 | 3 | -2 | -1 | / | /
O=C(CC1S/C(=N/N=C/c2c[nH]c3ccccc23)NC1=O)Nc1ccccc1 (stereo not drawn) | 0 | -2 | -1 | 9 | 23* | 20 | 11
CC(=O)NC(C)(c1ccccc1)c1nc(-c2ccc(N(C)C)cc2)cs1 (stereo not drawn) | / | 4 | -7 | / | 3 | / | /
CCOc1cc(C(=O)N2CCC3(CC2)NCCc2[nH]cnc23)cc(OCC)c1OCC | 0 | 5 | -2 | -1 | 2 | / | /
CCN(c1ccccc1)S(=O)(=O)c1cc(C(=O)NCc2ccco2)ccc1C | 0 | 13 | 7 | 13 | 27* | 13 | 14*
C#CCOCCOCCOCCNc1nc(N2CCN(C(=O)CCCCCCCCCCNC(=O)Cn3cc(C[C@@H](C)O)nn3)CC2)nc(N2CCN(C(=O)CCCCCCCCCCNC(=O)[C@H](CCCCN)n3cc(CCCC(=O)O)nn3)CC2)n1 | 2 | 2 | 2 | 15 | 36* | 0 | 14*
C#CCN(C[C@@H]1[C@@H](OC(=O)NCc2ccc(OC)c(OC)c2)[C@@H](OC(=O)NCc2ccc(OC)c(OC)c2)Cn2c(=O)ccc(=O)n21)S(=O)(=O)c1ccc(C)cc1 | / | 1 | -1 | / | 46* | 62* | 21*
O=[N+]([O-])c1ccc(CN2[C@H](COCc3ccccc3)[C@@H](N3CCCC3)CS2(=O)=O)cc1 | / | -2 | 1 | / | 2 | / | /
CC1CCC(C(C)C)C(OC(=O)Cn2c(-c3ccc(Cl)cc3)[n+](C)c3ccccc32)C1 (stereo not drawn) | 38 | 15 | 6 | 19 | 34* | 15 | 4
Cc1ccc(C2C3=C(CC(C)(C)CC3=O)N=C3c4ccccc4C(=O)C32)cc1 (stereo not drawn) | 8 | 28 | -7 | -6 | 28* | 58* | 69*
O=C(O)CC(O)(CC(=O)O)C(=O)O | -1 | -3 | -2 | 0 | 23* | 80* | 23*
COc1ccc(/C(O)=C2\C(=O)C(=O)N(Cc3ccco3)C2c2cc(OC)ccc2OC)cc1 (stereo not drawn) | 0 | 2 | -3 | 3 | 29* | 4 | 2
Cc1ccccc1CS(=O)(=O)c1nnc([C@H](Cc2ccccc2)NC(=O)OC(C)(C)C)o1 | 0 | 39 | -3 | 61* | 43* | 57* | 105*
CC(OC(=O)CCOc1ccccc1)C(=O)NC1CC1 (stereo not drawn) | 0 | 8 | -4 | 0 | -8 | / | /
O=C(/C=C/c1ccccc1)c1ccc(NC2=NCCCS2)cc1 | / | 2 | -7 | -2 | 62* | 72* | 62*
O=C1/C(=C/c2ccc(O)cc2)COc2ccccc21 | 2 | -8 | 8 | -4 | 25* | 50* | 60*
Cc1ccc(-c2ccc(CCC(=O)O)o2)cc1 | 0 | 0 | -1 | 7 | 28* | 13 | 44*
Cc1cccc(C(=O)Nc2ccc(S(=O)(=O)N3CCOCC3)cc2)c1[N+](=O)[O-] | 0 | -13 | -3 | 0 | 10 | / | /
Cc1ccc(S(=O)(=O)NCC(=O)N2CCCC2)cc1 | 0 | -1 | 7 | 1 | -3 | / | /

From PubChem
